This is an account of results in PubChem BioAssay AID1347051 (National Center for Advancing Translational Sciences (NCATS), 2019).

Structures are written as SMILES. Among all 1,400 compounds or so, about 980 (70%) were called active. Roughly 16% stayed inconclusive and do not appear here. The set was probably picked from earlier hits. Not all results are given here. A number with no mark means an inactive call. Calls come from the whole dose curve.
% is set by controls: 0 for no effect and ±100 for the full control effect; potency is the fitted concentration of half-maximal effect.

This assay is described as follows: Natriuretic polypeptide receptor (hNpr1) antagonism - Counterscreen GloSensor control cell line. Note: nearly all actives have a fitted effect of over 70% in size. Conditions: HEK293 GloSensor cGMP, SNP-stimulated, luminescence; series mostly up to 57.6 µM; activity change, negative = inhibition: at the top concentration. Here is the method:
cGMP production was measured using a circular permutated firefly luciferase (FLuc) enzyme functionally linked to the cGMP binding domain of human phosphodiesterase 5 (GloSensor technology pGS-40F, (Fan, F. et al. 2008). The cGMP-sensor was expressed in human embryonic kidney 293 (HEK-293) cells and FLuc activity was measured after stimulation with the NO-donor sodium nitroprusside (SNP). SNP activates the endogenously expressed soluble guanylyl cyclase (GC) producing cGMP which then binds to the GloSensor resulting in FLuc activation, the enzymatic activity of which can be measured as bioluminescence with addition of luciferin substrate. F. Fan, B. F. Binkowski, B. L. Butler, P. F. Stecha, M. K. Lewis, K. V. Wood, Novel genetically encoded biosensors using firefly luciferase. ACS Chem Biol 3, 346-351 (2008).
PROTOCOL TABLE (as described by Inglese J, Shamu CE and Guy RK. 2007) SEQUENCE No. (e.g., 1, 2, 3, etc.); PARAMETER (e.g., Cells, Incubation, Reagent, etc.); VALUE and DESCRIPTION. 1. Cells. Seed 1500 HEK293 cGMP-sensor cells per well in 4uL into Greiner 1536-well white/solid bottom high base, TC plates. 2. Incubation. Incubate plated cells at 37C in 5% CO2, 95% RH overnight. 3. Reagent. Add 1uL per well GloSensor reagent from Promega (2% final concentration) or CO2 independent media vehicle control to respective columns of Greiner 1536-well plates. 4. Incubation. Incubate plated cells at room temperature for 2 h, protect from light. 5. Compounds. Library compounds and DMSO vehicle control added at 23nL per well, transferred by Pin Tool. 6. Incubation. Incubate plated cells for 30 min. at room temperature, protect from light. 7. Detector. GloSensor baseline pre-read luminescence measured using CCD-based camera (Viewlux). 8. Compound. Add 1uL of sodium nitroprusside (SNP) to 50 uM final concentration to stimulate soluble guanylyl cyclase (GC) or CO2 independent media as vehicle control. 9. Incubation. Incubate treated cells at room temperature for 20 min., protect from light. 10. Detector. GloSensor post-SNP luminescence measured using CCD-based camera (Viewlux). NOTES (numbers refer to Sequence numbers above; values are from representative experiments) 1. HEK293 cells expressing GIP/pGS-40F were grown to 85-95% confluence (48-72 h) in T175 culture flasks (CO2 independent media supplemented with 10% FBS, 1% Pen/Strep antibiotics, and 1 ug/mL puromycin). Trypsinize and harvest cells from T175 culture flasks and filter through 40 um cell strainer. Cells counted with Invitrogen Countess (30,000,000 - 50,000,000 cells/flask). Cells diluted to a final concentration of 375 cells/uL in CO2 independent media and a Millipore multidrop used to dispense 1500 cells per well (4uL/well) into 13 1536-well Greiner White/Solid bottom, high base tissue-culture treated (TC) plates and one Aurora 1536-well Black/Clear bottom, low base, TC plate (for visual inspection of cell health throughout the duration of the assay). 2. Cells incubated for 24 h. at 37C in 95% RH incubator with metal lid having gas-exchange holes. 3. Prepare GloSensor Reagent (Promega): Reconstitute GloSensor luciferase substrate by adding 8.2mL Hepes buffer to 250mg substrate, mix well, protect from light and stored at -80C. Prepare a fresh 12% GloSensor solution in CO2 independent supplemented plating media (see above). Mix well and store at ambient temperature, protected from light. 1uL 12% GloSensor Luciferase Reagent added (2% final concentration) to respective columns of 13 x 1536-well Greiner plate with BioRaptr, 1uL CO2 independent plating media added to respective columns as vehicle control with BioRaptr. 4. Cells incubated for 2 h. at ambient temperature, protected from light with metal lid having gas-exchange holes. 5. 23nL of library compounds or DMSO vehicle control transferred to 13 Greiner white/solid bottom high base, TC plates in 11 interplate 1:3 titrations (see Yasgar, A. et al. 2008) with Pintool. 6. […]
For orientation: A counterscreen serves to expose hits that act by an unwanted route or on another target.
Take `COc1ccc(CN2C(=O)CO[C@H]3CN(Cc4ccc5c(c4)OCO5)C[C@H]32)cc1`: the Potency was 28 µM (active). Still for that read-out and setting: then `COc1cccc(CNC(=O)Cn2c(N(C)Cc3ccccc3)nc(C)cc2=O)c1OC`, with 24.3 µM (active). With `COc1ccc(C(CC(=O)N(C)Cc2cc(C3CC3)n[nH]2)c2ccccc2)cc1` (stereo unspecified), the “activity change, negative = inhibition” value is 4.58%. On to `CN(C)CCNC(=O)C(C)(C)Oc1nn(Cc2cccc(Cl)c2)c2ccccc12`, for which the “activity change, negative = inhibition” value was -2.48% [at 86.2 µM]. On to `O=C1c2cnc(-c3ccc(Cl)cc3)nc2OCCN1Cc1ccccc1`, for which the Potency was 35.3 µM (active). Consider `OC1(Cc2cc(-c3ccccc3)no2)CCN(c2ncncn2)CC1`, for which the Potency is 6.85 µM (active). Consider `CN(Cc1csc(-c2ccccc2)n1)c1cc(C2CC(O)C2)nc(N)n1` (stereo unspecified), for which the Potency is 1.93 µM (active). `Cc1ccc2c(c1)nc1n2[C@@H](CNS(=O)(=O)c2ccccc2)COC1`: the Potency is 35.3 µM (active). On to `CN1CCN(C(=O)C(C)(C)Oc2nn(Cc3cccc(Cl)c3)c3ccccc23)CC1`, for which the “activity change, negative = inhibition” value is 1.63% [at 86.2 µM]. Turning to `COc1ccc(-c2noc(CC3CCN(C(=O)Cc4ccccc4)CC3)n2)cc1`, the Potency was 27.3 µM (active). Same read-out and setting: then `O=C(c1ccccc1)N1CCC(C(=O)N2CCC(Cc3nc(-c4ccc(F)cc4)no3)CC2)CC1`, with 13.7 µM (active).

In the case of `COc1cccc(C2Cn3nnc(-c4nc(-c5ccccc5)no4)c3CO2)c1` (stereo unspecified), the “activity change, negative = inhibition” value was -12.6%. With `Cc1nn2c(c1-c1ccnn1C(C)C)N(CC1CCOCC1)CCC2`, the “activity change, negative = inhibition” value is -21.4% [at 86.2 µM].

With `Cc1ccc(OCc2nc(C3CCN(C(=O)CCc4nc5ccc(Cl)cc5[nH]4)CC3)no2)cc1`, the Potency was 24.3 µM (active).

Consider `O=C1Nc2ccccc2CN(Cc2ccccc2)C12CCNCC2`, for which the “activity change, negative = inhibition” value was -14.8%. In the case of `Cc1ccc(C(=O)N2CCN(c3cc(-c4ccc(Cl)cc4)[nH]n3)CC2)c(C)c1`, the Potency is 6.11 µM (active). In the case of `COc1ccc(-c2noc(CC3CCN(C(=O)Cc4ccc(OC)c(OC)c4)CC3)n2)cc1`, the Potency was 3.85 µM (active).

As to `O=C(c1ccc(F)cc1F)N1CCN(c2cc(-c3ccc(Cl)cc3)[nH]n2)CC1`, the Potency is 17.2 µM (active). `COc1cccc(NC(=O)Cn2c(N(C)Cc3ccccc3)nc(C)cc2=O)c1`: the Potency is 10.9 µM (active). The same measure, in the same setting: to `COc1ccc(CCNC(=O)c2noc(-c3ccc(C)cc3)n2)cc1OC` belongs 21.7 µM (active). Consider `CCN(CCCNC(=O)c1nnn2cc(-c3ccccc3)[nH]c(=O)c12)c1ccccc1`, for which the “activity change, negative = inhibition” value is -5.02%. Take `COc1ccc(CC(=O)N2CCC(Cc3nc(-c4ccccc4)no3)CC2)cc1OC`: the Potency is 13.7 µM (active).

With `O=C(c1ccccc1)N1CCNc2cnc(Nc3cccc(C(F)(F)F)c3)nc2C1`, the Potency is 22.2 µM (active). The same measure, in the same setting: to `Cc1cc(N2CCCC(Cn3cc(Cc4ccccc4)nn3)C2)nc(N)n1` (stereo unspecified) belongs 4.85 µM (active); to `Cc1cccc(CN2CCc3nc(C(=O)Nc4ccc(Cl)cc4)oc3CC2)c1`, 8.86 µM (active); to `O=C1NCN(Cc2ccc(Cl)cc2)C12CCN(Cc1ccccc1)CC2`, 13.7 µM (active).

With `Fc1ccc(CNC[C@H]2Cn3c(-c4ccc5c(c4)OCCO5)cnc3CO2)cc1`, the “activity change, negative = inhibition” value is -28.3% [at 86.2 µM]. As to `O=C(Cc1c[nH]c2ncc(-c3ccccc3F)cc12)N1CCOCC1`, the Potency was 28 µM (active).

As for `CC1(CCCCc2ccccc2)COc2ccc(C(=O)N3CC[S+](=O)([O-])CC3)cc2N1` (stereo unspecified), the “activity change, negative = inhibition” value is -28.2%. Consider `Cc1cccc(C(=O)N2CCC3(CC2)CC(N(Cc2ccc(F)cc2)C2CC2)CCO3)c1` (stereo unspecified), for which the “activity change, negative = inhibition” value was -29.5%.

With `O=C(NCc1nnc2cc(-c3nc(C4CC4)no3)ccn12)c1ccc(F)cc1Cl`, the Potency was 12.2 µM (active). Same read-out and setting: then `O=C(NCC1CC1)c1nc2c(o1)CCN(Cc1cccc(F)c1F)CC2`, with 22.2 µM (active). For the compound `COc1cccc(C2C(C(=O)Nc3ccccc3)=C(C)N=C3SC=C(CC(=O)NCC(C)C)N32)c1` (stereo unspecified), the “activity change, negative = inhibition” value is -23.8%. Take `Cc1noc(C)c1-c1cc(-c2ccccc2Oc2ccccc2)cn2cncc12`: the “activity change, negative = inhibition” value was -24.7% [at 86.2 µM].

In the case of `Cc1c[nH]c(CN2CCCC(CCc3ccc(F)cc3F)C2)c(C)c1=O` (stereo unspecified), the Potency is 2.43 µM (active). On the same count and under the same terms, to `Cc1nn2c(c1-c1ccccc1-c1ccccc1)N(CC1CC1)CCC2` belongs 2.8 µM (active). On to `CCc1ccc(C(=O)N2CCN(c3cc(-c4ccc(F)cc4)[nH]n3)CC2)cc1`, for which the Potency is 21.7 µM (active). Same read-out and setting: to `COc1ccc(-c2noc(CC3CCN(C(=O)Cc4ccc(C)cc4)CC3)n2)cc1` belongs 30.6 µM (active); to `O=C(c1ccc(Cl)cc1)N1CCCC(n2cc(-c3nc(-c4ccccc4)no3)nn2)C1` (stereo unspecified), 13.7 µM (active). The same measure, in the same setting: to `CC(C)c1cc(C(=O)N2CCC(n3cc(-c4ccccn4)nn3)CC2)n(C)n1` belongs 15.3 µM (active); to `Cc1noc(C)c1-c1cnc2[nH]cc(CC(=O)N3CCOCC3)c2c1`, 22.2 µM (active); to `O=C(c1ccc2cc[nH]c2c1)N1CCC2(CC1)N=C(c1ccc(Cl)cc1)NO2`, 15.3 µM (active). With `CC(C)(C)c1csc(NC(=O)c2ccc3c(c2)OCCN(C2CCC2)C3)n1`, the Potency was 25 µM (active). Same read-out and setting: to `CC(C)c1nncn1C1CCN(S(=O)(=O)c2cccc(Br)c2)CC1` belongs 24.3 µM (active); to `COc1ccc(-c2noc(CC3CCN(C(=O)CC4CCCCC4)CC3)n2)cc1`, 8.62 µM (active). In the case of `O=[S+]1([O-])NCC2(CCCN(Cc3ccc(C(F)(F)F)cc3)C2)Oc2ncccc21` (stereo unspecified), the Potency was 15.3 µM (active).

As for `CC1=NS(=O)(=O)N(C)C=C1C(=O)OCc1nc(-c2ccc(C)cc2)no1`, the Potency was 8.62 µM (active).

Take `COc1ccc(C(=O)N2CCC(n3cc(-c4nc(C(C)C)no4)nn3)CC2)cc1F`: the “activity change, negative = inhibition” value is 5.01%. For `COc1ccc(C2Cn3nnc(C(=O)N4CCN(C(=O)c5ccc(C)cc5C)CC4)c3CO2)cc1` (stereo unspecified), the Potency is 21.7 µM (active).

Consider `COc1ccc(OCC2(C)COc3ccc(C(=O)Nc4cccnc4)cc3N2)cc1` (stereo unspecified), for which the Potency is 49.8 µM (active). Take `O=C(c1ccccn1)N1CC(Oc2ccc(-c3noc(C4CC4)n3)cc2)C1`: the Potency was 13.7 µM (active). Same read-out and setting: then `CC1(C(=O)NCc2ccc3c(c2)OCO3)CCc2cnc(NCc3ccccc3)nc21` (stereo unspecified), with 44.4 µM (active); and `O=C(c1cc(F)ccc1Cl)N1CCN(c2cc(-c3ccc(F)cc3)[nH]n2)CC1`, with 24.3 µM (active); and `COc1ccccc1Nc1cnc2ccc(N(C)Cc3cccnc3)nn12`, with 35.3 µM (active).

For the compound `COc1cccc(-c2noc(CC3CCN(C(=O)c4ccc(F)cc4)CC3)n2)c1`, the Potency was 4.85 µM (active). Still for that read-out and setting: to `N#Cc1cccc(CN2CCC(C3=NC(O)c4cc(F)ccc4N3)CC2)c1` (stereo unspecified) belongs 19.3 µM (active). Regarding `C1CCC(COCCc2noc(C3CNC3)n2)C1`, the Potency is 21.7 µM (active). Take `Cc1nc(-c2ccncc2)ncc1C(C)Nc1ncnc(C)c1C` (stereo unspecified): the Potency was 19.3 µM (active). For `O=C(c1ccc(F)cc1Cl)N1CCC(n2cc(-c3nc(-c4ccccc4)no3)nn2)C1` (stereo unspecified), the Potency was 4.32 µM (active). As to `COc1ccc(C2Cn3nnc(C(=O)N4CCN(C(=O)c5cccc(Cl)c5)CC4)c3CO2)cc1` (stereo unspecified), the Potency was 12.2 µM (active). As to `O=c1[nH]c(C2CCCN(Cc3ccccn3)C2)nn1-c1ccc(Cl)cc1` (stereo unspecified), the Potency is 9.68 µM (active).
